Shown is part of a subset that was picked to be rich in hits.
Cruzain inh Det = qHTS Assay for Promiscuous and Specific Inhibitors of Cruzain (with detergent); Cruzipain (Trypanosoma cruzi), P25779; purified cruzain, Z-FR-AMC fluorescence, 0.01% Triton; AID 1478, 2009; Potency, µM, for the others: max response, negative = inhibition, actives largely listed as inhibitors; 200,000 tested, 0.43% active;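 further: plate controls were neutral wells for no effect and buffer without enzyme for full effect; nearly all actives have a fitted effect of over 40% in size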
Target sequence (P25779 123-467 limits assumed): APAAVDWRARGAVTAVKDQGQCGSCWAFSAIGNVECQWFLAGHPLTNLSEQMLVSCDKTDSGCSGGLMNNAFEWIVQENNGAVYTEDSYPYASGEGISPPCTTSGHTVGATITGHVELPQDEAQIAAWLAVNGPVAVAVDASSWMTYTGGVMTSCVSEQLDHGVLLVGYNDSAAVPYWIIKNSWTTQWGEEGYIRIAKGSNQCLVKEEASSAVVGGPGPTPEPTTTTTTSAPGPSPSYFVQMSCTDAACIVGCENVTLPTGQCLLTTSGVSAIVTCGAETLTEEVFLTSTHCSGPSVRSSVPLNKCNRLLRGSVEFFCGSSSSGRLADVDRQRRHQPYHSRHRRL
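Enzyme 1.5 nM, Z-FR-AMC 2 uM, NaOAc 100 mM pH 5.5, DTT 5 mM, Triton X-100 0.01%; 15 min RT compound preincubation; kinetic ex360/em450, 60 s delta.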
Cruzain inh noDet = qHTS Assay for Promiscuous and Specific Inhibitors of Cruzain (without detergent); Potency, µM, inactives show max response, negative = inhibition, most hits filed as inhibitors; 200,000 tested, 2.3% active; Cruzipain (Trypanosoma cruzi), P25779; purified cruzain, Z-FR-AMC fluorescence, no detergent;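 further: plate controls were enzyme without inhibitor for no effect and buffer without enzyme for full effect; nearly all actives have a fitted effect of over 40% in size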
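Purified cruzain at 1.5 nM, pre-incubated 15 min with compound at room temperature in 100 mM sodium acetate pH 5.5, 5 mM DTT, 0.00005% Triton X-100. Reaction started with 2 uM Z-FR-AMC; AMC fluorescence increase over 60 s gives rate.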
NS1 function inh = qHTS Assay for Inhibitors of Influenza NS1 Protein Function. 270,000 tested, 0.4% active. Potency, µM (highest dose often 46.1 µM), for inactives: at the highest dose activity, positive = more growth; calls by dose curve; further: actives are rising curves; nearly all actives have a fitted effect of over 50% in size
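S. cerevisiae expressing influenza A NS1, grown in glucose, washed, then diluted 1:100 into pH 6.0 -URA galactose medium with 23 nl compound. Growth recovery read as OD600; NS1-free strain serves as control.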
An asterisk follows results filed as active; ? = inconclusive; / = not tested or not shown. Unless noted, the call rests on the fitted dose curve; in most records, active means well fitted curve in the direction sought with a large enough effect; inconclusive means small, poorly fitted or top-dose-only effect, or another doubt; inactive means no such curve, though single readings can be large; an effect the other way counts as inactive or inconclusive. Potency means the concentration at half of the fitted maximal effect.

SMILES	Cruzain inh Det	Cruzain inh noDet	NS1 function inh
O=C(NCc1ccncc1)C(=O)Nc1nc2ccccc2s1	/	/	-4%
O=C(Cn1c(=O)n(Cc2ccc3c(c2)OCO3)c(=O)c2ccc(C(=O)NC3CCCCC3)cc21)Nc1ccccc1F	0%	13µM*	/
COc1ccccc1-n1c(SCC(=O)OC(C)C)nc2cccnc21	/	/	-31%
Cc1nc(C)c(-c2nnc(-c3ccccc3Cl)o2)cc1C(=O)NN	/	/	21%
Cc1ccc(NC(=S)N(Cc2cccs2)Cc2cc3cc(C)ccc3[nH]c2=O)cc1	-6%	16µM*	6%
CC(NC(=O)CSc1nc2c(c(C(F)(F)F)n1)CCc1ccccc1-2)c1ccccc1 (stereo not given)	-8%	-7%	4%
CC1(C)Cc2c(sc3ncnc(NN)c23)CO1	/	/	-3%
CC(=O)c1ccc(NC(=O)CCCN2C(=O)/C(=C/C(C)=C/c3ccccc3)SC2=S)cc1	-9%	32µM*	-1%
Nc1nc(Nc2cccc(F)c2)nc2ccccc12	?	16µM*	-114%
COc1ccc(N(CC(=O)Nc2cc(OC)cc(OC)c2)S(=O)(=O)c2c(C)noc2C)cc1	-5%	4%	/
CCOC(=O)c1sc(NC(=O)C(CC)OC(=O)C(CC(C)C)NC(=O)c2ccccc2)nc1C (stereo not given)	10µM*	-7%	-35%
CC(C)[C@H](NC(=O)OCc1ccccc1)C(=O)OCc1cc(=O)oc2cc(O)ccc12	/	/	3%
CSc1ccc(C2C(C#N)=C(N)N(c3ccccc3)C3=C2C(=O)CCC3)cc1 (stereo not given)	-9%	16µM*	-22%
COc1ccc(NC(=O)CCC(=O)OC(C(=O)c2ccccc2)c2ccccc2)cc1 (stereo not given)	-12%	-8%	7%
Cc1cnc(NC(=O)CSc2nc3ccccc3s2)s1	-5%	-10%	-50%
CS(=O)(=O)N(CC(=O)N1CCCCC1)Cc1ccccc1	/	/	7%
CC(C)(C)c1ccc(C(=O)OC/C(O)=C(\C#N)c2nc3ccccc3s2)cc1	-4%	25µM*	2%
O=C(NCc1ccc(Cl)cc1)C1CCN(S(=O)(=O)c2cc([N+](=O)[O-])ccc2Cl)CC1	-2%	1%	-7%
CCCNC(=O)COC(=O)c1ccccc1C(=O)N(C)C1CCCCC1	-1%	-9%	22%
Cn1c(SCC(=O)Nc2ccccc2)nc(O)cc1=O	-4%	-11%	?
Cc1cccc(S(=O)(=O)Nc2nc3ccccc3nc2Nc2ccc3c(c2)OCO3)c1	-6%	16µM*	?
Cc1ccc(Cn2nnc3c(=O)[nH]c(C4CCCN(S(=O)(=O)c5ccc(F)cc5)C4)nc32)cc1 (stereo not given)	/	/	3%
CCc1ccc(OCC(=O)Nc2cc3oc4ccccc4c3cc2OC)cc1	0%	1%	/
COc1cc(/C=N/Nc2ccc(Cl)cc2)ccc1OC(=O)c1cccs1	-3%	7.9µM*	-19%
CCN(CC)c1ccc(NC(=O)c2cnc3c(-c4ccccc4)c(C)nn3c2C)c(C)c1	-2%	-10%	/
SMILES	Cruzain inh Det	Cruzain inh noDet	NS1 function inh
COc1ccc(C)cc1NC(=O)C(OC(=O)c1ccc(Cl)c(S(=O)(=O)N(C)c2ccccc2)c1)c1ccccc1 (stereo not given)	3%	10µM*	-3%
COc1ccc(F)cc1S(=O)(=O)Nc1cccc(-c2ccc(N3CCC(C)CC3)nn2)c1	-1%	-7%	/
Nc1cccc(C2=Nc3cccc4cccc(c34)N2)c1	-3%	7.9µM*	13%
COc1cc(S(=O)(=O)N2CCC(c3nc4ccccc4s3)CC2)ccc1S(=O)(=O)N1CC(C)CC(C)C1 (stereo not given)	4%	4µM*	10%
O=c1c(C=Nc2ccc(Oc3ccccc3)cc2)c[nH]n1-c1cccc(Cl)n1	6%	?	0%
COc1cccc(-c2nc(-c3ccc(NC(=O)c4cccnc4)cc3)no2)c1	-4%	19%	-9%
Cc1ccc(-c2nnc(Nc3cccc(Br)c3)c3ccccc23)cc1S(=O)(=O)N1CCN(C)CC1	1%	-4%	/
CCOC(=O)c1csc(N/N=C2\CCCc3ccccc32)n1	/	/	8%
O=C(Nc1cccn(Cc2c(Cl)cccc2Cl)c1=O)c1c(Cl)cccc1Cl	-3%	?	-14%
Cc1ccc(C)c(N2CCN(C(=O)CCCn3ncn4c(cc5occc54)c3=O)CC2)c1	-10%	?	-49%
Cc1ccc(N2CCN(C(=O)c3nn(C)c4c3CS(=O)(=O)c3ccccc3-4)CC2)c(C)c1	-11%	-2%	-3%
Cc1cccc(N2CCN(C(=O)c3ccc(Cl)c(S(=O)(=O)N4CCc5ccccc5C4)c3)CC2)c1C	-4%	10µM*	?

High-throughput results as filed in PubChem BioAssay.
